In PubChem BioAssay AID624330 (Southern Research Specialized Biocontainment Screening …, 2012):
The campaign covered roughly 340,000 compounds. About 2,100 (0.62%) were called active.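 Rule for the calls: active = first-screen hits whose inhibition reached a set limit at any dose in the follow-up dose series; inconclusive = inhibition above the set first-screen limit but never retested; inactive = the rest.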 These entries were drawn from the full list. Measured potencies and affinities stand elsewhere.

target: Rac GTPase-activating protein 1 (Homo sapiens) (UniProt Q9H0H5); experiment: blockers of MgcRacGAP-driven Rac1 GTP hydrolysis – biochemical, ADP Hunter fluorescence, primary and confirmatory, confirmation (AID 624330); settings: MgcRacGAP-stimulated Rac1 GTP hydrolysis, at 30 µM, stronger effect = higher value, GST-tagged Rac1 F28L mutant substrate;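 note: fluorescence reports GDP produced by GAP-driven GTP hydrolysis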
Sequence (Q9H0H5 whole entry, looked up): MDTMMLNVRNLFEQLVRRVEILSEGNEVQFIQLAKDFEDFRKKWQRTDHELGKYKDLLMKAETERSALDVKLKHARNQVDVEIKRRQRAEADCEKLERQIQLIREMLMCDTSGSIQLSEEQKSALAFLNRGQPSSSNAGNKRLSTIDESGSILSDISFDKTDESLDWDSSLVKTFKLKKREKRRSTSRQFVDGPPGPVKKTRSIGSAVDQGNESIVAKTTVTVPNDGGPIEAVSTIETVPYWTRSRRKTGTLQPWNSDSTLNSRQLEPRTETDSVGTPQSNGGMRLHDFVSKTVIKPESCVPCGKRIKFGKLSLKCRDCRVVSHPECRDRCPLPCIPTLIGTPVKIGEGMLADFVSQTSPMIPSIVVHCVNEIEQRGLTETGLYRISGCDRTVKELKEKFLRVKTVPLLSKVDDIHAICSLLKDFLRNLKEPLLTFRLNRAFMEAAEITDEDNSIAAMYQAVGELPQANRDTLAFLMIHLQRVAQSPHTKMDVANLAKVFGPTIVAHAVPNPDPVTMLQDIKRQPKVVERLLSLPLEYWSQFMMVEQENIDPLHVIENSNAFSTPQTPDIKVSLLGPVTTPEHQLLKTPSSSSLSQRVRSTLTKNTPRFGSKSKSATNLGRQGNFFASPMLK

inhibition, inactive:
Clc1ccc(N2CCN(c3ncnc4c3oc3ccccc34)CC2)cc1 -2.02%
CCC(=O)Nc1cccc(C(=O)OCc2cccc([N+](=O)[O-])c2)c1 5.63%
Cc1cc(C(=O)Nc2c(C)n(C)n(-c3ccccc3)c2=O)on1 11.2%
O=C(c1ccc(F)cc1F)N1CCN(S(=O)(=O)c2ccc3c(c2)OCCO3)CC1 7.11%
COc1cc2cnc(CCO[C@H]3CCCCO3)cc2cc1OC 7.49%
COc1ccc(NC(=O)Cc2ccsc2)cc1S(=O)(=O)N1CCOCC1 -4.48%
Cc1ccc(-c2onc3ccc(C4OCCO4)cc23)cc1 12.2%
CSc1ccccc1NC(=O)NCCCl -4.18%
CCCN1CCN(CCCNC(=O)C(CC)n2nc(C)n3c(cc4occc43)c2=O)CC1 (configuration not stated) 10.2%
O=C(CCl)Nc1sccc1C(=O)c1ccccc1 11.5%
CCOc1ccc(C2Nc3ccc4ccccc4c3-c3c2c(=O)oc2ccccc32)cc1 (configuration not stated) 5.67%
CC(=O)CCc1c(C)nc2ccc(C(=O)O)cc2c1Cl -3.43%
Cc1nc2ccc(C(=O)O)cc2nc1C 8.31%
Cc1cc(C)nc(NC2=NCCN2C(=O)NC2CCCCC2)n1 1.52%
Nc1ncnc2c1ncn2[C@@H]1O[C@H](CNCc2ccccc2OCc2ccc(Cl)cc2Cl)[C@@H](O)[C@H]1O 6.96%
COc1ccccc1/C=N/NC(=O)c1ccc(NC(=O)c2ccccc2Br)cc1 1.59%
Cc1ccc(NC(=O)NC(=O)CSc2n[nH]c(N)n2)c(C)c1 -33.7%
Cc1oc(-c2nc3ccccc3n2C)cc1C(=O)c1ccccc1 -4.53%
O=C(O)c1cc(NCc2ccc3c(c2)OCO3)ccc1N1CCOCC1 12.2%
CC(=O)N1CCN(c2ccc(NC(=O)c3ccc4c(c3)OCO4)cc2)CC1 9.85%
O=C(O)c1ccc(NCc2ccc3c(c2)OCO3)cc1 7.49%
O=C(CN1CCN(Cc2ccc3c(c2)OCO3)CC1)Nc1ccc(N2CCOCC2)cc1 -4.89%
O=C(NCc1ccc2c(c1)OCO2)C(=O)NCC1OCCN1S(=O)(=O)c1ccccc1 (configuration not stated) 4.4%
Cc1cccc(OCC(=O)N2CCCc3ccccc32)c1 -0.63%
COc1ccc(CN(C)CCCn2cnc(C(=O)Nc3ccc(C)c(C)c3)n2)cc1OC 8.28%
CCN1CCN(Cc2cccc(Oc3ccccc3)c2)CC1 22.4%
COc1cccc(CN2CCN(c3ncccn3)CC2)c1OC 2.75%
CN1CCN(Cc2cccc(Oc3ccccc3)c2)CC1 4.23%
O=C(c1ccco1)N1CCN(Cc2cccc3ccccc23)CC1 15.8%
COc1cc(CN2CCN(Cc3ccccc3C(F)(F)F)CC2)cc(OC)c1OC 5.51%
COc1ccccc1CN1CCN(C(=O)c2ccco2)CC1 -1.8%
Cc1cc(Br)ccc1NC(=O)CCSc1ccccc1 2.79%
Cc1ccc(NC(=O)c2cc(N(C)C)ccc2[P+](=O)O)cc1 4.54%
Cc1ccc(C(=O)O)cc1N1CCCC1=O -7.73%
CCC(Sc1nc2n[nH]c(C)c2c(=N)n1-c1ccc(C)c(Cl)c1)C(=O)N1CCOCC1 (configuration not stated) 8.01%
Oc1ccccc1CN1CCCC(N2CCc3ccccc3C2)C1 (configuration not stated) 12.1%
c1ccc2c(c1)CCN(C1CCCCC1)C2 26.9%
COCCN(CCOC)C(=O)COC(=O)c1ccc(Cl)c(S(=O)(=O)N(C)c2ccccc2)c1 3.9%
O=S1(=O)N=C(SCCO)c2ccccc21 4.31%
CC1=C(SCc2ccccc2)C(=O)c2ccccc2C1=O -10.4%
Cc1ccc(OCCNC(=O)C(C)SCC(=O)Nc2ccc(F)cc2)cc1 (configuration not stated) 1.75%
O=C(O)c1ccc2c(c1)C(=O)N(c1ccc(Nc3ccccc3)cc1)C2=O 9.3%
O=C1C=CC(=O)N1c1ccc(O)cc1 15.3%
O=C(c1ccc(Cl)c(Cl)c1)c1cc(-c2ccccn2)c(N2CCOCC2)s1 6.1%
O=C(c1cc(C2CC2)nn1-c1ccccc1)N1CCN(c2ccccc2O)CC1 5.58%
COc1ccc(N2CCN(C(=O)c3cc(C4CC4)nn3-c3ccccc3)CC2)cc1 27.4%
Cc1ccc(-c2cc(C(=O)N3CCN(c4ccccc4O)CC3)c3ccccc3n2)cc1 2.39%
COc1ccc(-c2cc(C(=O)N3CCN(c4ccccc4)CC3)c3ccccc3n2)cc1 -2.68%
CC(=O)c1ccc(N2CCN(C(=O)c3ccc(C(=O)c4ccccc4)cc3)CC2)cc1 -1.4%
O=C(c1ccccc1)N1CCN(c2ccccc2)CC1 5.43%
O=C(c1ccc(Cl)c(S(=O)(=O)N2CCCCC2)c1)N1CCN(c2ccccc2)CC1 11.4%
O=C(c1ccc(Cl)c(S(=O)(=O)N2CCCC2)c1)N1CCN(c2ccc(F)cc2)CC1 6.75%
CCOC(=O)c1c(C)[nH]c(C(=O)N/N=C/c2ccc(OC)c(OC)c2)c1C -4.46%
COc1ccc(NC(=O)c2cccc(NC3=NC4CS(=O)(=O)CC4S3)c2)cc1Cl (configuration not stated) 10.8%
CCc1nnc(N/N=C\c2ccc(OC(C)=O)c(OC)c2)n1N 10.6%
CCC1(CC)C(=O)N(c2ccccc2)C(=N)N(c2ccccc2)C1=O -9.62%
N#Cc1cccc(NC(=O)CN2CCN(Cc3ccccc3)CC2)c1 10.1%
Cc1nc(N)c2c(Cc3cccc4ccccc34)nn(C(C)(C)C)c2n1 2.87%
COc1ccccc1CN(C)C(=O)c1sccc1-c1ccccc1 -0.12%
Cc1ccc(/C(N)=N/OC(=O)c2ccc3ccccc3c2)cc1 7.71%
O=C(NCCCN1CCOCC1)c1cc(-c2ccc(F)cc2)on1 5.56%
C/C(=N/NC(=O)CNC(=O)c1cccs1)c1ccc(Cl)cc1 5.28%
COc1cccc(C=Nc2ccc3c(c2)CCC3)c1O 6.65%
COc1ccc2c(c1)CCc1sc(NC(=O)c3ccco3)nc1-2 9.86%
COc1cccc(C=Nc2cc(C)on2)c1O 10.4%
COc1ccc(N=Cc2c(O)ccc3ccccc23)cc1 14.5%
Oc1ccc2ccccc2c1/C=N/c1nc2c(s1)CCCC2 16%
COc1ccc2c(c1)Cc1sc(NC(=O)c3ccccc3)nc1-2 15.1%
COc1ccc(Cl)cc1NC(=O)CN(C)C(=O)CCCNC(=O)c1ccc(Cl)cc1 -0.09%
CN(C)CCNC(=S)Nc1ccc(Cl)cc1 10.1%
CC(=O)c1ccc(OCc2cc(C(=O)N3CC[C@@H]4CCCC[C@H]4C3)no2)cc1 8.61%
COc1ccccc1NC(=O)CSc1nnc(-c2ccoc2C)n1CC1CCCO1 (configuration not stated) 9.62%
CCCN(CCC)Cc1c(C(=O)N/N=C/c2ccoc2)nnn1-c1nonc1N 6.21%
S=C(NC1CCCCC1)N1CCN(C2CCCCC2)CC1 6.75%
O=C(CSc1nc(Cc2ccccc2)nc2ccccc12)Nc1nc2c(s1)CCCC2 18.2%
COc1cc(CNc2ccc(N3CCN(C(C)=O)CC3)cc2)ccc1OCc1ccc(F)cc1 28.5%
COc1ccc(N2CCN(C(=O)Cc3ccc(OC)c(OC)c3)CC2)cc1 21.6%
COc1ccc(N2CCN(C(=O)NCc3ccc(OC)c(OC)c3)CC2)cc1 23.4%
COc1cc(CNc2ccc(N3CCCC3)cc2)ccc1OCc1ccccc1 7.32%
O=C(COc1ccccc1)NCC(c1ccco1)N1CCN(c2ccccc2)CC1 (configuration not stated) -2.01%
CCCCCC(=O)Nc1ccc(N2CCOCC2)c(S(=O)(=O)Nc2ccc(OC)cc2)c1 10.2%
CC(=O)Nc1c(-c2ccccc2)nc2ncccn12 16.1%
CCN(CC)C(=O)Cn1cc(C(=O)C(=O)N(C)C2CCN(C)CC2)c2ccccc21 0.15%
COc1cc(/C=N/NC(=S)NCCN2CCOCC2)cc(OC)c1O 15.1%
COc1cc(OC)c(OC)cc1/C=N/NC(=S)NCCN1CCOCC1 -4.53%
COc1cc(/C=N/NC(=S)NCCN2CCOCC2)cc(OC)c1OC 7.18%
S=C(NCCN1CCOCC1)N/N=C/c1ccccc1 6.95%
S=C(NCCCN1CCOCC1)Nc1ccc(Nc2ccccc2)cc1 36.5%
Fc1ccc(NC(=S)NCCN2CCOCC2)cc1 4.64%
O=S(=O)(c1cccc(-c2nc3ccccc3s2)c1)N1CCCC1 4.17%
Cc1cc(C(=O)N(NC(=O)C(C)C)c2ccccc2)cs1 5.75%
C=CCn1c(=O)c(C(=O)Nc2ccc(C)cn2)c(O)c2ccccc21 7.02%
CCOc1ccc(C(C(=O)NCC2CCCO2)N(Cc2ccccc2)C(=O)c2snc(C(N)=O)c2N)cc1 (configuration not stated) 6.27%
C=CCc1cc(/C=N/n2cnnc2)cc(OCC)c1O 8.86%
C=CCc1cc(C=O)cc(OCC)c1O 4.85%
CSc1sc2ccccc2[n+]1CCCS(=O)(=O)[O-] 6.67%
CCC(/C=C1\Oc2ccc(OC)cc2N1C)=C\c1sc2ccccc2[n+]1CCCS(=O)(=O)[O-] 20.6%
